Data taken from PubChem BioAssay.

Assays:
[1] = biological target: Tumor necrosis factor receptor superfamily member 10B (Homo sapiens) (UniProt O14763); experiment: viability loss of caspase-8 NB7 cells with TRAIL – with/without TRAIL, luminescence panel, confirmation (AID 651596); conditions: NB7 neuroblastoma + caspase-8, TRAIL sensitization, NB7 Caspase-8, with TRAIL, mean of runs, at 10 µM, stronger effect = higher value
[2] = as above; conditions: NB7 neuroblastoma + caspase-8, without TRAIL, NB7 Caspase-8, without TRAIL, mean of runs, at 10 µM

Chain of Tumor necrosis factor receptor superfamily member 10B (Homo sapiens) (O14763 whole entry, looked up): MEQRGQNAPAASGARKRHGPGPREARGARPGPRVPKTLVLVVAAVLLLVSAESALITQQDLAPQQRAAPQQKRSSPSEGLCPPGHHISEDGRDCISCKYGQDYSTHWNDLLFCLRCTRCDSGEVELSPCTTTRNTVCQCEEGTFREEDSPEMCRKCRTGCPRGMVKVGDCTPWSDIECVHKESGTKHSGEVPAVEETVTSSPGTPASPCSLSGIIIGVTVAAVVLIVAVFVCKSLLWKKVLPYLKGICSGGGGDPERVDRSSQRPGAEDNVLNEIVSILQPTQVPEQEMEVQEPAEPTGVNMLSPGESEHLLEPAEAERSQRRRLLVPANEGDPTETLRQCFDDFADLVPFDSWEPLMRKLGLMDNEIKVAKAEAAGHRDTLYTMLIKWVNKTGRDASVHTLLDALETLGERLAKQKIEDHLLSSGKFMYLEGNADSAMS

| Structure (SMILES) | activity [1] [%] | activity [2] [%] |
| --- | --- | --- |
| Cc1ccc(/C=N/NC(=O)c2cc(C)oc2C)cc1 | 45.1 | 55 |
| COc1ccc(CN(C(=O)CSc2nnc(-c3ccccc3C)o2)c2ccc(F)cc2)cc1 | 97.9 | 97.3 |
| CC(C)(C)OC(=O)NCc1ccc(NC(=O)c2nc[nH]c2C(=O)NCCCCNC(=O)c2[nH]cnc2C(=O)Nc2ccc(CNC(=O)OC(C)(C)C)cc2)cc1 | 95.1 | 96.2 |
| Cc1ccc(OCC(=O)Nc2ccccc2C(N)=O)cc1 | 66.8 | 68.1 |
| CCN(CC(=O)N1CCc2ccccc2C1)S(=O)(=O)c1ccc2ccccc2c1 | 42.7 | 62.5 |
| Cc1ccc(Nc2nc(N)nc(CCl)n2)c(C)c1 | 98.9 | 98.6 |
